Sampled rows, rich in hits. Any-hit rate of the full collection: about 0.56%.
PKM2 activator = activators of human pyruvate kinase M2. P14618. 0.34% of 260,000 active. purified PKM2, Kinase-Glo ATP luminescence, activation; response scale: 0% is enzyme alone, no compound. Potency, µM (doses to about 57.5 µM), hits mostly activators; note: nearly all actives have a fitted effect of over 55% in size
Target sequence (P14618 whole entry, looked up): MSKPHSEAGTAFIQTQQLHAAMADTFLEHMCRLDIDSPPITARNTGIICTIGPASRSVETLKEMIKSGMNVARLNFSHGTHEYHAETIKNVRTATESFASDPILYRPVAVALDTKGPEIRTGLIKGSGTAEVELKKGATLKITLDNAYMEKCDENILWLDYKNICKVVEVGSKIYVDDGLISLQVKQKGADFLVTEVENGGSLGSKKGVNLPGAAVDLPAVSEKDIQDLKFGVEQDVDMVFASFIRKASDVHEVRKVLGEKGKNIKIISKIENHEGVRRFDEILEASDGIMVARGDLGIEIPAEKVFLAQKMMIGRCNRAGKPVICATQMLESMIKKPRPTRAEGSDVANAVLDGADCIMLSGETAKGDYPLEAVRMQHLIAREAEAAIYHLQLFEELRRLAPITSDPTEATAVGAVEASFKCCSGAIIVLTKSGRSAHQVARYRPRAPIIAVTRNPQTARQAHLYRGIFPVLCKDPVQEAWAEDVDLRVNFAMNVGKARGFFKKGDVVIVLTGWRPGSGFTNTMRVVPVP
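Purified hPK-M2 (>95% pure) converted ADP (0.1 mM final) to ATP with 0.5 mM PEP in 50 mM imidazole pH7.2, KCl, MgCl2, Tween 20, BSA; 1 h at room temperature. ATP detected by Kinase-Glo luminescence.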
CBFb RUNX1 block = blocks binding between human CBF-beta and RUNX1 | Potency, µM (highest dose often 59.8 µM), most hits filed as inhibitors | 230,000 tested, under 10 active | AlphaScreen CBFb-His/RUNX1-biotin binding, biochemical
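CBFb-His/RUNX1-biotin, 30 nM each, preincubated 20 min RT; compound 15 min RT; Ni + streptavidin beads 50 ng each, 90 min RT; AlphaScreen read.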
GALK inh = galactokinase (human) inhibition; Purified GALK, Kinase-Glo residual ATP luminescence; Potency, µM (series often up to 57.5 µM), actives largely listed as inhibitors; 0.007% of 270,000 active; AID 1868
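5 nM enzyme, 35 uM ATP, 100 uM galactose, 20 mM HEPES pH8.0, 5 mM MgCl2; 1 h RT; residual ATP by Kinase-Glo Plus luminescence, qHTS format.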
Tb PFK inh = inhibitors of T. brucei phosphofructokinase | O15648 | T. brucei PFK, ADP-Glo luminescence | Potency, µM (titrated, usually from 57.5 µM), actives largely listed as inhibitors | 0.17% of 330,000 active; note: nearly all actives have a fitted effect of over 60% in size
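Activity is normalized to no-enzyme wells (full inhibition) and 1.25 nM enzyme wells (no inhibition). Reaction: 0.5 mM F6P, 0.1 mM ATP, 45 min RT, ADP-Glo luminescence; concentration-response curves fitted and classed by quality.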
KinaseGlo FLuc = Kinase-Glo luciferase inhibition (counter-screen); Kinase-Glo luciferase, ATP luminescence, 8 min; Potency, µM (top dose mostly 38.3 µM), usual class: inhibitors; 0.28% of 200,000 active; AID 1379; note: nearly all actives have a fitted effect of over 60% in size
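Inhibition of Kinase-Glo luciferase light generation was assessed at 10 uM ATP in pH 7.2 imidazole buffer, with luminescence measured after eight minutes at ambient temperature.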
A number is an active result; i = inactive; ? = inconclusive; nt = no result given; [ ] = dose if it differs, or a comment. Calls come from the whole dose curve; as a rule, active = well fitted curve in the direction sought with a large enough effect; inconclusive = small, poorly fitted or top-dose-only effect, or another doubt; inactive = no such curve, though single readings can be large; an effect the other way counts as inactive or inconclusive.

SMILES | PKM2 activator | CBFb RUNX1 block | GALK inh | Tb PFK inh | KinaseGlo FLuc
COc1ccc(OC)c(NC(=O)c2[nH]c(C)c(C(C)=O)c2C)c1 | i | i | i | i | i
Cc1cccc(/C(N)=N/OC(=O)c2ccc3c(c2)OCO3)c1 | i | i | i | i | 10µM
COc1ccc2[nH]c(=O)c(-c3nnn(-c4ccccc4)n3)cc2c1 | i | i | i | i | nt
N/C(=N\N=C\c1cccc(O)c1)c1nonc1N | i | i | i | i | 12.6µM
CC(=O)Nc1ccccc1C=C1c2ccccc2-c2ccccc21 | nt | nt | nt | nt | i[7.66 µM]
C=C1CC[C@H](O)C/C1=C/C=C1\CCC[C@]2(C)C([C@H](C)CC[C@@H](O)C(C)(C)O)CC[C@@H]12 (stereo not given in full) | nt | i | nt | nt | nt
COC(=O)C1=C(C(=O)OC)[C@@H]2N(Cc3ccccc3)c3ccccc3[C@@]23C[C@@H](C(=O)OC)N(S(=O)(=O)c2ccc4c(c2)OCCN4C)C3=N1 | i[11.5 µM] | i[13.1 µM] | nt | nt | i[7.66 µM]
N/C(=N\OC(=O)c1ccc(F)cc1)c1ccccc1 | i | i | i | i | 8.91µM
COc1ccc(OC)c(-c2nnc3n2N=C(c2c(OC)cccc2OC)CS3)c1 | nt | i | nt | nt | nt
O=C(N/N=C/c1ccccc1OCC(=O)N1CCCC1)C(=O)Nc1ccccc1F | i | i | i | i | 8.91µM
Cc1cc(C)c(C)c(S(=O)(=O)NCCC(=O)O)c1C | nt | nt | nt | nt | i
CCn1cc([N+](=O)[O-])c(C(=O)N2N=C(c3ccccc3)CC2c2ccc([N+](=O)[O-])cc2)n1 (stereo not given) | i | i | nt | i | i
C=C(C)CSc1nc2c(c(=O)[nH]c(=O)n2C)n1Cc1ccccc1 | i | i | i | i | nt
O=C(Nc1ccc2c(c1)nc1n2CCSC1)c1ccco1 | i | i | i | i | 10µM
N/C(=N\OC(=O)c1cccc(F)c1)c1ccccc1 | i | i | i | i | 11.2µM
C=C(C)C(=O)Nc1cccc(C2=NOC3(C2)C[C@@H](C(N)=O)N(C(=O)C2(C)CC2)C3)c1 (stereo not given in full) | i | nt | i | 1.5µM | nt
CCCCc1nc2c(c3c1C[C@H](C)OC3)CN(C(=O)NCCCC(=O)OCC)CC2 | i[11.5 µM] | i[13.1 µM] | nt | nt | i[7.66 µM]
Cc1cc(N)n2nc(-c3ccccc3)cc2n1 | i | i | nt | i | 13µM
Cc1ccc(S(=O)(=O)CCSc2nc(C)cc(C)c2C#N)cc1 | 25µM | i | i | i | i
CC(=O)c1c(C)[nH]c(C(=O)Nc2ccc(S(=O)(=O)N(C)C)cc2)c1C | 7.1µM | i | i | i | nt
O=C(/C=C/c1ccnc2ccccc12)c1cccs1 | i | i | i | i | 12.6µM
Oc1cc(O)cc(/C=C/c2ccc(O)c(O)c2)c1 | nt | ? | nt | 8.49µM | ?
COc1ccc(C(OCCN2CCC[C@H](C(=O)O)C2)(c2ccc(OC)cc2)c2ccc(OC)cc2)cc1 | nt | i | nt | nt | nt
Cc1ccc(CNC(=O)Cn2ccc3cc(S(=O)(=O)N4CCCC4)ccc32)o1 | 16µM | nt | i | i | nt
Cc1nc2nc(-c3ccccc3)cn2nc1C | i | i | i | nt | 10µM
SMILES | PKM2 activator | CBFb RUNX1 block | GALK inh | Tb PFK inh | KinaseGlo FLuc
COc1ccc(S(=O)(=O)Nc2ccc3c(c2)OCO3)cc1 | 25.1µM | i | i | i | i
Cc1csc(SCC(=O)Nc2ccc(S(=O)(=O)N3CCCC3)cc2)n1 | 20µM | i | i | i | i
O=S(=O)(c1ccc2c(c1)OCCO2)N1CCNCC1 | i | nt | nt | i | nt
Brc1ccc(-c2cn3nc4c(nc3n2)CCCC4)cc1 | i | i | i | i | ?
CC(=O)c1ccc(Nc2c3ccccc3cc3occc23)cc1 | nt | i | nt | nt | nt
Cc1ccc(/C(N)=N/OC(=O)c2cccc(F)c2)cc1 | i | i | i | i | nt
COc1oc(=O)c2cc(N)ccc2c1Cl | nt | i | nt | nt | nt
Cn1c(=O)oc2cc(S(=O)(=O)Nc3ccc4c(c3)OCO4)ccc21 | 7.94µM | i | i | i | i
COc1cc(Cl)c(S(=O)(=O)N2CCCC2)cc1Cl | i | i | i | i | i
O=C(CCS(=O)(=O)c1ccc(F)cc1)Nc1nc(-c2ccncc2)cs1 | nt | nt | i | 21.3µM | nt
CN(C)CCC(=O)[C@@]1(O)CC[C@H]2[C@H]3CC=C4C[C@@H](O)CC[C@]4(C)[C@H]3CC[C@]21C | nt | nt | nt | nt | i[7.66 µM]
CCCNS(=O)(=O)c1cccn1-c1ncc(C(F)(F)F)cc1Cl | ? | i | i | i | i
CC(=O)c1c(C)[nH]c(C(=O)Nc2ccc(C)c(S(=O)(=O)Nc3ccc(C)cc3C)c2)c1C | 18µM | i | i | i | nt
c1ccc(-c2cn3nc4c(nc3n2)CCCC4)cc1 | i | i | i | i | 14µM
COc1ccc(-c2noc(CCC(=O)Nc3cccnc3)n2)cc1OC | 8.91µM | i | i | i | i
CC(C(=O)O/N=C(\N)c1ccccn1)c1ccc([N+](=O)[O-])cc1 (stereo not given) | i | nt | i | ? | nt

Assay outcomes (PubChem BioAssay)
